Screens: PubChem, National Center for Advancing Translational Sciences (NCATS)
ALDH1A1 inh – inhibitors of human aldehyde dehydrogenase 1A1; P00352; Purified ALDH1A1, NADH fluorescence, propionaldehyde substrate; Potency, µM (top dose mostly 75.3 µM), hits mostly inhibitors; 220,000 compounds, 7.3% hits; AID 1030; active means well fitted inhibition curve with a large enough effect, not every such curve was filed as active; inconclusive means small, poorly fitted or top-dose-only effect, or another doubt; inactive means no such curve, though single readings can be large or run the other way
Target sequence (P00352 whole entry, looked up): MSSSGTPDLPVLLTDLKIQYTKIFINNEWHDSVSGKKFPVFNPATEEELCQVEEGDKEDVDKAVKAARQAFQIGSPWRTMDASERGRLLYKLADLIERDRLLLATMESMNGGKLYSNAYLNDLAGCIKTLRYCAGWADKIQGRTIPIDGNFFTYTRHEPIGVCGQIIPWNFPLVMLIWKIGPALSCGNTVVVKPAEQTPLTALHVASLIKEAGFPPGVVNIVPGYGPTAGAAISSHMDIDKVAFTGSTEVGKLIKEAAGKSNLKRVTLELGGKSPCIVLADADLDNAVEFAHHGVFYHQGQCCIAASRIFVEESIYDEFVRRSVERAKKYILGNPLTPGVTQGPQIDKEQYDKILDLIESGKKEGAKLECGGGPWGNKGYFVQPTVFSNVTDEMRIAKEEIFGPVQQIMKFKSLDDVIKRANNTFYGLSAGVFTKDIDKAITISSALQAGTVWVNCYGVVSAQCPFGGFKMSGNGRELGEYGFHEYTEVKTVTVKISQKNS
IMPase inh – membrane-permeable compound that blocks inositol monophosphatase; P97697; CHO-M1 cells, IP1 accumulation, HTRF TR-FRET ratio; inhibition (IP1 accumulation), % at 46.1 µM; 120,000 tested, under 10 active; AID 901; active means well fitted curve in the direction sought with a large enough effect in the signal ratio, not every such curve was filed as active; inconclusive means small, poorly fitted or top-dose-only effect, or a change in a side signal; inactive means no such curve, though single readings can be large or run the other way; the % refers to the signal ratio;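 further: cells stimulated with carbachol in lithium chloride buffer; higher means more IMPase inhibition seen as more IP1 and lower FRET ratio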
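Cellular IMPase inhibition is scored as a rise in cytosolic IP1, detected by competitive TR-FRET between d2-labelled IP1 and a europium anti-IP1 antibody. M1-expressing CHO cells were stimulated with carbachol for 30 min at 37C, with lithium (50 mM LiCl) present in the buffer.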
HTT cytoprotect – protects HTT-Q103 PC12 cells, measured by ATP; PC12 HTT-Q103 induced, cytoprotection, ATP luminescence, 40 h; Potency, µM (series often up to 56.4 µM), usual class: activators; 230,000 compounds, 0.14% hits; AID 1471; further: nearly all actives have a fitted effect of over 45% in size
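PC12 cells with ecdysone-inducible HTT exon 1 Q103-GFP, induced with 100 nM tebufenozide and co-treated with library compounds in a dose series (1536-well, 1500 cells/well). Cytoprotection read as ATP content by ATPlite luminescence.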
HPGD block – HPGD (human) dehydrogenase inhibition. 150,000 compounds, 4.3% hits. Potency, µM, hits mostly inhibitors. P15428. AID 894. purified HPGD, NADH fluorescence kinetic, PGE2 substrate; active means well fitted inhibition curve with a large enough effect, not every such curve was filed as active; inconclusive means small, poorly fitted or top-dose-only effect, or another doubt; inactive means no such curve, though single readings can be large or run the other way
Target sequence (P15428 whole entry, looked up): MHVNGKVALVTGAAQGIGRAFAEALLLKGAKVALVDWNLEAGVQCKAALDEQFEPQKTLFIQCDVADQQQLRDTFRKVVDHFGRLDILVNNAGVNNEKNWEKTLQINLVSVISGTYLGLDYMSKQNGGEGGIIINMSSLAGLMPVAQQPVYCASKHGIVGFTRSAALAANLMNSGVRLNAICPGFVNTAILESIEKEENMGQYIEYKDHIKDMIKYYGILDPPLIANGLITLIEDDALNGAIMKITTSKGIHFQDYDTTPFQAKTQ
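NADH formation kinetics: reaction with 30 uM PGE2 and 1 mM NAD+ (final), 20 nM enzyme, Tris-HCl pH 8 with Tween 20, after 15 min compound preincubation at room temperature. Fluorescence change, last versus first of five reads.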
HttQ103 aggreg – inhibitors of mutant huntingtin aggregate formation in PC12 cells; PC12 HttQ103-GFP aggregates, Acumen cytometry, 40 h; 220,000 compounds, 1.1% hits; Potency, µM (top dose mostly 46.1 µM), actives largely listed as inhibitors; AID 1688; further: nearly all actives have a fitted effect of over 60% in size
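PC12 cells stably carrying ecdysone-inducible HTT exon 1 Q103–GFP were induced with tebufenozide (100 nM final) and treated with library compounds in titration. GFP aggregates in lysates were counted by laser scanning cytometry.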
IMPase Li inh – IMPase inhibition in cells with lithium potentiation; CHO-M1 cells, IP1 TR-FRET (IP-One), carbachol + lithium; Potency, µM (highest dose often 59.4 µM), actives largely listed as inhibitors; 210,000 compounds, 0.35% hits; AID 1457;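 further: IP1 builds up when IMPase is blocked and the TR-FRET signal falls; nearly all actives have a fitted effect of over 50% in size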
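CHO cells stably expressing M1 receptor (2000/well, cultured 16–30 h) treated 30 min at 37C with compound plus low lithium. Cytosolic IP1 by TR-FRET (665/620 ratio and 620 channel) after 10 min lysis; AC50 by Hill fit.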
A number is an active result; n = inactive; u = inconclusive; x = not tested or not shown; ! = not active in a repeat; [ ] = dose if it differs, or a comment. In the library only some 9.4% were active in any assay of this set; here they are far more common. Unless noted, the call rests on the fitted dose curve; in most records, active means well fitted curve in the direction sought with a large enough effect; inconclusive means small, poorly fitted or top-dose-only effect, or another doubt; inactive means no such curve, though single readings can be large; an effect the other way counts as inactive or inconclusive.

SMILES	ALDH1A1 inh	IMPase inh	HTT cytoprotect	HPGD block	HttQ103 aggreg	IMPase Li inh
NC(C(=O)NC1C(=O)N2C(C(=O)O)=C(Cl)CSC12)c1ccccc1 (centres undefined)	16µM	x	n	u	x	n
COc1ccccc1-n1c(-c2cc(-c3ccc(F)cc3)n[nH]2)n[nH]c1=S	32µM	x	n	x	n	n
Cc1cc(C(=O)O)ccc1[C@H](N)C(=O)O	n	n	n	n	x	n
CC1CCCCC1n1c(=S)[nH]c2ccccc2c1=O (centres undefined)	n	n	n[0.074 µM]	x	20µM	x
Cc1cc(C)n(-c2ccc(C(=O)NC(C)C)cc2)n1	n	n	n[0.074 µM]	20µM	n	n
CCCC(=O)c1ccc(N2CCN(S(=O)(=O)c3ccccc3)CC2)c(F)c1	n	n	n	n	n	n
CN(C)S(=O)(=O)c1cc(C(=O)O)c(NC2CCCCC2)cc1Cl	u	n	n	n	n	n
O=C(Nc1cccc(S(=O)(=O)N2CCCCC2)c1)c1ccc([N+](=O)[O-])o1	u	x	u	x	u	n
CN(Cc1ccccc1)C(=O)c1ccc2c(c1)OCCO2	u	n	n	14µM	n	n
COC(=O)[C@@H](NC(=O)NCc1ccco1)C(C)C	10µM	n	n	n	n	n
O=S(=O)(NC1CCCCC1Oc1ccccc1)c1ccccc1 (centres undefined)	16µM	n	n[10 µM]	n	n	n
C=CC[C@@](C(C)=O)(C(=O)OC)C(NC(=O)OC)c1ccccc1 (some centres undefined)	n	x	n	n	x	n
CCC(C)C(=O)OC1CC(O)C=C2C=CC(C)C(CCC(O)CC(O)CC(=O)O)C21 (centres undefined)	n	x	n	n	n	n
CCc1c(C)nc(N)c(C#N)c1-c1ccccc1	n	x	n[10 µM]	x	n[9.22 µM]	n
CC1CC(=O)C2=C(C1)Nc1ccccc1N=C2 (centres undefined)	n	n	n	n	n	n
COc1cc(OC)c(Nc2nc3ccc(C(=O)c4ccccc4)cc3n3c(C)nnc23)cc1Cl	x	n	x	x	x	x
COC(=O)C1=C(N)OC2=C(C(=O)CC(C)(C)C2)C1c1cccs1 (centres undefined)	n	n	n	22µM	n	n
CC(=O)c1ccc(N2CCN(Cc3nc(Cc4ccccc4)no3)CC2)cc1	17.8µM	x	n[10 µM]	x	n[9.22 µM]	n
CC(=O)c1ccc(C2C=CC(O)C(CO)O2)cc1 (centres undefined)	u	x	n[10 µM]	x	x	x
O=C(c1ccc(F)cc1F)C1CCN(c2ccc([N+](=O)[O-])cn2)CC1	20µM	x	n[10 µM]	x	n[9.22 µM]	x
Cc1ccc(S(=O)(=O)/C(C#N)=C/c2ccccc2OCc2ccccc2)cc1	u	n	n[10 µM]	u	n	n
COC(=O)NC(c1cccc(C)c1)C(C(C)=O)C(=O)OC (centres undefined)	n[13.5 µM]	x	n[10 µM]	x	x	x
COc1ccc(S(=O)(=O)N2CCC(C(=O)Nc3ccc(F)cc3)CC2)c2cccnc12	u	x	n	x	n	n
O=C(NCc1cccc(Cl)c1)c1ccc2c(c1)SC1=NS(=O)(=O)CCN12	n	x	n[10 µM]	x	n	n
CCn1c(CCC(=O)Nc2nc3c(s2)CCCC3)nc2cc(S(=O)(=O)N(C)C)ccc21	16µM	n	n[1.9 µM]	n	u	n
SMILES	ALDH1A1 inh	IMPase inh	HTT cytoprotect	HPGD block	HttQ103 aggreg	IMPase Li inh
Nc1nn(-c2ccccc2)c(N)c1N=Nc1ccccc1F	n	x	n[10 µM]	12.6µM	n	n
Cc1cccc(NC(=O)c2onc3c2CCCC3)n1	22.4µM	x	x	n	n	n
CCC(C)(C)C(=O)Nc1cccc(Cl)c1C	n	x	x	x	n	n
CN(Cc1ccccc1)S(=O)(=O)c1ccc(Cl)nc1	22.4µM	n	n	n	n	n
CCOC(=O)c1ccc(CC(=O)c2oc3cc(O)ccc3c2C)o1	u	n	n	u	n	n
COc1cc(C(c2c(C)[nH][nH]c2=O)c2c(C)[nH][nH]c2=O)ccc1OC(C)C	14µM	n	n[10 µM]	u	n	n
O=C(O)c1cccc(N=Nc2c(S(=O)(=O)O)ccc3c2C(=O)c2ccccc2C3=O)c1O	n[13.5 µM]	x	n[10 µM]	n	x	n
Cc1ccccc1Nc1nnc(-c2ccc(C)c(S(=O)(=O)NCC3CCCO3)c2)c2ccccc12 (centres undefined)	x	n	x	x	x	x
Cc1ccc(CNC(=O)CN2CCN(Cc3ccc(F)cc3)C2=O)cc1	x	n	x	x	x	x
C=CCNCC(=O)N1N=C(c2ccc3ccccc3c2)CC1c1ccc(OC)cc1 (centres undefined)	u	x	n[10 µM]	x	12.6µM	n
COC(=O)c1ccc(C(NC(=O)OCc2ccccc2)/C(=C/[C@@H](C)C(=O)NCc2cc(C)on2)c2cccnc2)cc1 (some centres undefined)	n	x	n	n	x	n
C[C@@H](C(=O)Nc1nc(-c2ccccn2)cs1)N1C(=O)C2CCCCC2C1=O (some centres undefined)	13µM	n	n	25µM	u	n
N#Cc1cc2c(nc1SCC(O)CS(=O)(=O)Cc1ccc(Cl)cc1)CCCC2 (centres undefined)	u	n	n	n	u	n
COc1ccc(C)cc1C(=O)CCC(=O)NC1CCCCC1	n	x	n	x	n	n
CCc1nn(-c2ccccc2)c(=S)c2ccccc12	u	x	n[10 µM]	x	n[9.22 µM]	n
CCc1ccc(NC(=O)c2ccc(OC)c([N+](=O)[O-])c2)cc1	11µM	x	n[10 µM]	n	n	n
COc1ccc(CC[N@+]2(C)COc3cc4oc(=O)cc(C)c4cc3C2)cc1OC	n[13.5 µM]	x	n[10 µM]	n	x	n
COc1ccc(CCSc2nnc(C3CCCCC3)n2N)cc1	n	n	n	20µM	n	n
Cc1cc(C)c(S(=O)(=O)NCC23C=CC(O2)C2C(=O)N(c4ccccc4)C(=O)C23)c(C)c1 (centres undefined)	2.5µM	n	n	35µM	n	n
CCn1c(CNc2nc(-c3ccccc3)cs2)nnc1SCC(=O)NCc1ccco1	28µM	n	n[10 µM]	u	n	n
O=C(O)C12CC3CC(C1)CC(n1ncc(NCc4ccco4)c(Cl)c1=O)(C3)C2	x	x	n[10 µM]	x	n[9.22 µM]	x
Cc1cccc(Nc2cc(Cl)nc(SCC(=O)O)n2)c1C	10µM!	n	n[10 µM]	25.1µM!	n	n
COc1ccc(CC(=O)OCCN(C)C)cc1	n	n	n	n	n[9.22 µM]	n
CC(C)Sc1nc(N)nc(-c2cccs2)c1C#N	u	n[1.84 µM]	n[10 µM]	u	n	n
COc1cc(/C=C(/Sc2nnc(-c3ccc(F)cc3)o2)C(=O)O)ccc1OC(F)F	n	x	n	x	n	n
NNC(=O)c1ccc(N2CCc3ccccc32)c([N+](=O)[O-])c1	1.6µM	x	n[10 µM]	x	n	n
O=C(O)c1ccccc1C(=O)c1ccc(N2CCCC2)c([N+](=O)[O-])c1	n	x	n	x	n	n
O=C(CCC1CCCN(C(=O)c2ccc3c(c2)OCCO3)C1)NCc1ccccc1F (centres undefined)	u	x	n	x	n	x
